Results on 38 molecules are retold here after PubChem BioAssay (NCI).

Each structure is given as a SMILES string. The panel holds about 83,000 compounds, 20% with a hit somewhere; the sample as a whole holds those more often.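 Values shown are percent growth following 48 h exposure of cells in 96-well plates to a single concentration of compound; below 10 was considered active.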 Unmarked numbers belong to inactive results. Activity calls are given as the source filed them.

One assay deals with OVCAR-4 ovarian. The experiment in a line: NCI-60 one-dose screen, 48 h (100 = growth as untreated, 0 = no growth, -100 = all killed). Conditions: 10 µM unless noted.
For the molecule `COC(=O)CC1=C(c2ccc([N+](=O)[O-])cc2)CCC1=O`, the growth is 110%.

As to `CCOC(=O)C1C(=O)NC(C(=O)OCC)(C(=O)OCC)C1CC` (centres undefined), the growth was 110%.

Regarding `COc1cccc(/C=N\NC(=O)c2ccncc2)c1O`, the growth is 31.7%.

Regarding `O=C(O)c1ccc(CNS(=O)(=O)c2ccc3ccccc3c2)cc1`, the growth is 98.3%.

In the case of `O=C(COc1cccc(/C=C2\Oc3ccc4ccccc4c3C2=O)c1)c1ccc([N+](=O)[O-])cc1`, the growth is 81.8%.

Consider `COC(=O)Nc1ccc2ccc3c(NC(=O)OC)ccc4ccc1c2c43` (tested in a mixture with another compound), for which the growth is 87.9%.

As to `O=C(Nc1cccc(Cl)c1)Nc1cccc(Cl)c1`, the growth is 62.4%.

For the molecule `COc1cc(/C=C/c2cc(/C=C/c3ccc(O)c(OC)c3)n(C(=O)c3ccc(Cl)cc3)n2)ccc1O`, the growth is 36.5%.

On to `CCCCCN1C(=O)CCC1=O`, for which the growth was 114%.

Regarding `CCC(C)C1NC(=O)C(CCNCS(=O)(=O)O)NC(=O)C(NC(=O)C(CCNCS(=O)(=O)O)NC(=O)C(NC(=O)C(CCNCS(=O)(=O)O)NC(=O)CCCCC(C)C)C(C)O)CCNC(=O)C(C(C)O)NC(=O)C(CCNCS(=O)(=O)O)NC(=O)C(CCNCS(=O)(=O)O)NC(=O)C(C(C)CC)NC1=O` (centres undefined), the growth was 58.1%.

Consider `N/C(=N\c1nc2ccccc2s1)NC(=O)Nc1ccccc1Cl`, for which the growth is 69.3%.

Consider `NC(=O)NC1(C(=O)O)CCCC1`, for which the growth is 118%.

For `O=C1NC(=O)/C(=C/c2ccc(Cl)cc2Cl)N1`, the growth was 97.4%.

`CC(=O)Nc1ccc(C(=O)COc2ccc(/C=C3\CCc4ccccc4C3=O)cc2)cc1`: the growth is 104%.

On to `Cc1ccc2c(c1)C(=O)/C(=C\Nc1ccc(C(N)=O)cc1)C(O)O2` (centres undefined), for which the growth was 101%.

Consider `NC(=O)c1cc(Br)cc(Br)c1NS(=O)(=O)c1ccccc1`, for which the growth was 95.8%.

In the case of `COc1ccc2ncccc2c1Cc1c(OC)ccc2ncccc12`, the growth was 83.3%.

As for `COc1ccccc1-n1c(-c2ccc(O)cc2C)cn2c3c(=O)[nH]c(=O)n(C)c3nc12`, the growth is 84.4%.

On to `C=C(CN1CCc2c([nH]c3ccccc23)C1)c1ccc(C(=O)Nc2ccon2)cc1`, for which the growth was 85.5%.

`COc1cccc(C=Nc2cc(C(C)C)c(O)cc2C)c1O`: the growth is 101%.

For the molecule `O=C(c1ccccc1)C(CN1CCCCC1)c1ccccc1` (centres undefined), the growth is 39.7%.

On to `Nc1ccc(N=Nc2ccccc2)cc1[N+](=O)[O-]`, for which the growth is 71.5%.

Take `CC(=O)c1ccc(NS(=O)(=O)c2ccc([N+](=O)[O-])cc2)cc1`: the growth is 112%.

As for `Nc1nc2c(nnn2Cc2ccc(Cl)c(Cl)c2)c(=O)[nH]1`, the growth is 112%.

With `CC1CN(CC(O)c2ccc(Br)cc2)CCO1` (centres undefined), the growth was 116%.

On to `O=C1NC(=O)/C(=C\c2ccco2)S1`, for which the growth was 121%.

Regarding `CCCCCCCSc1ncnc2[nH]ncc12`, the growth was 96.7%.

The next assay deals with SK-OV-3 ovarian. The assay is described as above. The conditions noted are these: 10 µM unless noted.
For the molecule `COC(=O)CC1=C(c2ccc([N+](=O)[O-])cc2)CCC1=O`, the growth is 99.1%.

Consider `CCOC(=O)C1C(=O)NC(C(=O)OCC)(C(=O)OCC)C1CC` (centres undefined), for which the growth is 112%.

In the case of `COc1cccc(/C=N\NC(=O)c2ccncc2)c1O`, the growth is 56.8%.

In the case of `O=C(O)c1ccc(CNS(=O)(=O)c2ccc3ccccc3c2)cc1`, the growth is 109%.

Regarding `c1cc[n+](Cc2ccnc3ccccc23)cc1`, the growth is 103%.

As to `O=C(COc1cccc(/C=C2\Oc3ccc4ccccc4c3C2=O)c1)c1ccc([N+](=O)[O-])cc1`, the growth was 88.9%.

Take `COC(=O)Nc1ccc2ccc3c(NC(=O)OC)ccc4ccc1c2c43` (tested in a mixture with another compound): the growth was 72%.

Regarding `O=C(Nc1cccc(Cl)c1)Nc1cccc(Cl)c1`, the growth was 93.4%.

As for `CCCCCN1C(=O)CCC1=O`, the growth was 110%.

In the case of `CCC(C)C1NC(=O)C(CCNCS(=O)(=O)O)NC(=O)C(NC(=O)C(CCNCS(=O)(=O)O)NC(=O)C(NC(=O)C(CCNCS(=O)(=O)O)NC(=O)CCCCC(C)C)C(C)O)CCNC(=O)C(C(C)O)NC(=O)C(CCNCS(=O)(=O)O)NC(=O)C(CCNCS(=O)(=O)O)NC(=O)C(C(C)CC)NC1=O` (centres undefined), the growth is 40.3%.

On to `O=C1OC(Oc2ccccc2)(c2ccccc2)c2ccccc21` (centres undefined), for which the growth was 106%.

On to `N/C(=N\c1nc2ccccc2s1)NC(=O)Nc1ccccc1Cl`, for which the growth is 31.8%.

Take `NC(=O)NC1(C(=O)O)CCCC1`: the growth was 109%.

As for `c1ccc(-c2oc(-c3ccccc3)c3ccccc23)cc1`, the growth was 116%.

Turning to `O=C1NC(=O)/C(=C/c2ccc(Cl)cc2Cl)N1`, the growth is 98.9%.

With `CC[C@@H](C)/C=C(C)/C=C/C(O)=C1\C(=O)N[C@@H](Cc2ccc(OC(=O)[C@@](OC)(c3ccccc3)C(F)(F)F)cc2)C1=O`, the growth was 112%.

In the case of `CC(=O)Nc1ccc(C(=O)COc2ccc(/C=C3\CCc4ccccc4C3=O)cc2)cc1`, the growth is 117%.

`CN(C)CCC(=O)Nc1ccc(-n2cc(-c3cccc(NC(=S)Nc4cccc(-c5cn(-c6ccc(NC(=O)CCN(C)C)cc6)nn5)c4)c3)nn2)cc1`: the growth was 115%.

As for `O=c1c2c(=NCCCN3CCCC3)cc3c(=O)n(CCCN4CCCC4)c(=O)c4c(NCCCN5CCCC5)cc(c(O)n1CCCN1CCCC1)c2c4-3`, the growth is -6.65% (active).

For the molecule `Cc1ccc2c(c1)C(=O)/C(=C\Nc1ccc(C(N)=O)cc1)C(O)O2` (centres undefined), the growth was 107%.

With `Cc1nn(-c2ccccc2)cc1/C=C1\SC(N2CCCCC2)=NC1=O`, the growth was 119%.

`NC(=O)c1cc(Br)cc(Br)c1NS(=O)(=O)c1ccccc1`: the growth was 102%.

`COc1ccc2ncccc2c1Cc1c(OC)ccc2ncccc12`: the growth is 83.6%.

For the molecule `CN1CCN(CCCCCN=c2cc3c(=O)n(CCCCCN4CCN(C)CC4)c(=O)c4c(NCCCCCN5CCN(C)CC5)cc5c(O)n(CCCCCN6CCN(C)CC6)c(=O)c2c5c4-3)CC1`, the growth is -29.6% (active).

Turning to `COc1ccccc1-n1c(-c2ccc(O)cc2C)cn2c3c(=O)[nH]c(=O)n(C)c3nc12`, the growth was 65.8%.

As to `C=C(CN1CCc2c([nH]c3ccccc23)C1)c1ccc(C(=O)Nc2ccon2)cc1`, the growth was 61.8%.

For `O=C(Oc1ccccc1)C(Br)C(Br)c1ccccc1` (centres undefined), the growth was 114%.

In the case of `COc1cccc(C=Nc2cc(C(C)C)c(O)cc2C)c1O`, the growth was 89.2%.

With `O=C(c1ccccc1)C(CN1CCCCC1)c1ccccc1` (centres undefined), the growth is 107%.

As for `Nc1ccc(N=Nc2ccccc2)cc1[N+](=O)[O-]`, the growth was 97.9%.

In the case of `COc1ccc(C2=NN(C(N)=S)C(c3ccc4c(c3)OCO4)C2)cc1` (centres undefined), the growth was 33.8%.

Regarding `CC(=O)c1ccc(NS(=O)(=O)c2ccc([N+](=O)[O-])cc2)cc1`, the growth was 95.7%.

On to `Nc1nc2c(nnn2Cc2ccc(Cl)c(Cl)c2)c(=O)[nH]1`, for which the growth was 97.4%.

`CC1CN(CC(O)c2ccc(Br)cc2)CCO1` (centres undefined): the growth is 112%.

For `O=C1NC(=O)/C(=C\c2ccco2)S1`, the growth is 97.1%.

Consider `CCCCCCCSc1ncnc2[nH]ncc12`, for which the growth is 101%.

Take `CN(C)CCCN=c1cc2c(=O)n(CCCN(C)C)c(=O)c3c(NCCCN(C)C)cc4c(O)n(CCCN(C)C)c(=O)c1c4c3-2`: the growth was -4.23% (active).
